KDM5B inh – inhibitors of human KDM5B histone demethylase; Q9UGL1; KDM5B demethylase, FDH-coupled NADH fluorescence (FDH is formaldehyde dehydrogenase); Potency, µM (highest dose often 57.7 µM), actives largely listed as inhibitors; actives 2.6% (n = 220,000); AID 1347165; active = well fitted inhibition curve with a large enough effect; also: 0% is about no effect; nearly all actives have a fitted effect of over 70% in size
Target sequence (Q9UGL1 whole entry, looked up): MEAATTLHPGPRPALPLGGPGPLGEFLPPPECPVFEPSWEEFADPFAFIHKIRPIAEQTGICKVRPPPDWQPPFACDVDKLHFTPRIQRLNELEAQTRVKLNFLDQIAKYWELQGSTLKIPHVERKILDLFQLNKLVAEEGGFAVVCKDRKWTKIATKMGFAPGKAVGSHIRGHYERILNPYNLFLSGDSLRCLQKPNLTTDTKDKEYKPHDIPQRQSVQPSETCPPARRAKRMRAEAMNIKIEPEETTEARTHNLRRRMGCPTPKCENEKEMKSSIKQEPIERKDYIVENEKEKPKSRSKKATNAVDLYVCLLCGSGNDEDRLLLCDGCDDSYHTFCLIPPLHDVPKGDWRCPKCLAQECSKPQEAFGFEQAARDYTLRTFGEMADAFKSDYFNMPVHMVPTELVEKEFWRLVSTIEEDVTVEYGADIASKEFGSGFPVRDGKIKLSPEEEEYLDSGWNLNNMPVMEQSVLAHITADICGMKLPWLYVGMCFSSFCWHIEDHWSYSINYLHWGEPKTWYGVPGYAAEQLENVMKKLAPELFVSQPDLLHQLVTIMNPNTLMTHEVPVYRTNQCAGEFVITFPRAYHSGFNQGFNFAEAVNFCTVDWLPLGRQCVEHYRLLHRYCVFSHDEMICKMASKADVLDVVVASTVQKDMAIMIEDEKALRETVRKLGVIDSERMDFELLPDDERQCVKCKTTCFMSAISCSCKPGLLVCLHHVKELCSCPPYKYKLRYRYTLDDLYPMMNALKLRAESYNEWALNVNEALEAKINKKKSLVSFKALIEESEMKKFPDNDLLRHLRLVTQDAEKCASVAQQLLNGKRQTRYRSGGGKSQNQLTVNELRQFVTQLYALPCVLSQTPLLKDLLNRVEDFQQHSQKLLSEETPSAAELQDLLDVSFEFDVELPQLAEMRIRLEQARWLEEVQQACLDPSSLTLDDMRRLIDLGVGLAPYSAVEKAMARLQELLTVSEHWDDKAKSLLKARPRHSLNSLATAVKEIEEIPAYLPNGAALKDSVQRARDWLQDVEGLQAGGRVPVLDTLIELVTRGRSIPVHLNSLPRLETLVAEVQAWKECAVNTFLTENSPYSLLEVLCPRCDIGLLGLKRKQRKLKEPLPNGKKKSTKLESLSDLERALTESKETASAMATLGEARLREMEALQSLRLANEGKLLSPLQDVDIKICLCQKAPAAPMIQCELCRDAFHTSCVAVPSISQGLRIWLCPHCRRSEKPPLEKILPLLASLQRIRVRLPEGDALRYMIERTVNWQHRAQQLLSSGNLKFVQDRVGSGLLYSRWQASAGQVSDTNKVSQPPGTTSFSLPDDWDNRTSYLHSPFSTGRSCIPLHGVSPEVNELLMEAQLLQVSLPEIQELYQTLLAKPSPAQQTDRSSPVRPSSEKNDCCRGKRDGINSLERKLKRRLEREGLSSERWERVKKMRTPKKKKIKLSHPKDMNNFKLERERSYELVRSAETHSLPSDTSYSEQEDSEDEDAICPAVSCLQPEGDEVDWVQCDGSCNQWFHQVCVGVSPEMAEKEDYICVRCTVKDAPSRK
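Measured: NADH fluorescence change, 30 min, RT. System: KDM5BΔAP 200 nM final, H3K4me3 peptide, α-KG, Fe(II), ascorbate, NAD⁺ plus FDH, pH 7.5 HEPES. Compounds: titrated, 10 min pre-incubation with enzyme.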
The depositor's hits bear a star; i = inactive. The entries come from a sample that favours hits as a whole. Potency is read from the fitted curve at half-maximal effect.

SMILES | KDM5B inh
O=C1[C@@H]2C[C@@H](CN2Cc2nccs2)Oc2ccccc2N1Cc1ccc(OC(F)(F)F)cc1 | 28.2µM*
CCC(=O)N1CCc2ccc(C(=O)NC3CCCCC3)cc21 | i
COc1ccc2nc([C@H]3CCN(Cc4ccncc4)C3)[nH]c2c1 | 35.5µM*
CCN(Cc1ccccc1)C(=S)Nc1ccc(C)cc1C | i
O=C(Cc1c[nH]c2ncc(-c3cccnc3)cc12)NC1CC1 | i
C/C=C/Cn1c(SCCCCC)nc2c1c(=O)[nH]c(=O)n2C | i
Cc1ccc(NC(=O)Nc2ccc(C)n(CC(=O)NC3CCCCC3)c2=O)cc1 | i
Cc1cccc(-n2c(C)nc3cc(C(=O)NCc4ccc(F)cc4)ccc32)c1 | i
O=C(c1ccnc(CC2CC(=O)N(c3ccccc3)C2)c1)N1CCCCC1 (stereo not drawn) | i
Cc1[nH]ccc(=O)c1OCC(=O)Nc1ccc(Cl)c(Cl)c1 | i
COc1ccc2c(C)cc(SCC(=O)N3CCCCCC3)nc2c1 | i
CC(C)N1C[C@H](O)C[C@H]1c1nnc2n1CCN(C(=O)c1cccs1)C2 | i
COc1cccc(CC(=O)N[C@@H]2CN(Cc3ccccn3)C[C@H]2CN(C)C)c1 | i
CC(C)c1noc(-c2cccn3c(CNC(=O)c4ccccc4Cl)nnc23)n1 | 10µM*
O=C(Nc1ccccc1)O[C@@H]1CO[C@H]2[C@@H]1OC[C@@H]2n1nnnc1SC1CCCC1 | i
Cc1ccc(NC(=O)c2cnn3cccnc23)cc1C | i
CC(C)c1nc2c(NC(=O)c3cccc(Br)c3)cccn2n1 | i
CNC(=O)CCn1ncc2cc(OCc3ccccc3-c3cccnc3OC)ccc21 | i
CNC(=O)c1ccc2cncn2c1 | 31.6µM*
CN1c2cccnc2CN(C(=O)Nc2ccc(Cl)cc2)CC[C@H]1CO | i
CC(NC(=O)C1CCN(c2ccc(C#N)cn2)CC1)c1ccc(F)cc1 (stereo not drawn) | i
COc1ccccc1CC(=O)NCc1nnc2ccc(-c3ccccc3)nn12 | i
O=C(NCc1cccs1)C1CN(c2ccccc2)C(=O)N1 (stereo not drawn) | i
O=C(NCc1noc(Cc2cccs2)n1)[C@H]1CCC[C@@H](O)C1 | i
N#Cc1ccc(CN2CCCC3(C2)NC(=O)c2ccccc2O3)cc1 (stereo not drawn) | i
SMILES | KDM5B inh
Cc1cccc(OCc2nc(C#N)c(N3CCOCC3)o2)c1 | i
Cc1ccc([S+](=O)([O-])N2CCC3OCCN(C(C)C)C(=O)C3C2)cc1 (stereo not drawn) | i
CCC(C)c1ccc(NC(=O)CCc2ncc(-c3ccccc3)o2)cc1 (stereo not drawn) | i
O=C(NC12CC3CC(CC(C3)C1)C2)c1cc(Br)c[nH]1 | i
O=C(NCCOc1ccccc1)c1nc2c(o1)CCN(Cc1ccc3[nH]ccc3c1)CC2 | 39.8µM*
O=C(Cc1c[nH]c2ncc(-c3ccncc3)cc12)N1CCOCC1 | i
Cn1nccc1-c1ncc2c(n1)OCCN(Cc1ccc(F)cc1F)C2=O | i
COCc1cc(N2CCc3onc(-c4cccc5ccccc45)c3C2)ncn1 | 28.2µM*
NC(N)=NC(N)=NCc1ccncc1 | i
CC(C)=NNC(=O)C(C)Sc1ccccc1 (stereo not drawn) | i
CCOC(=O)C(Cc1ccc(C(F)(F)F)cc1)(NC(C)=O)C(=O)OCC | i
COc1ccccc1CC(=O)N1CCc2c(nc[nH]c2=O)C1 | i
COCCNc1nc(-c2ccc(NC(C)=O)cc2)cs1 | i
CC(C)n1nc(OC(C)(C)C(=O)NCc2cnccn2)c2cc(CN3CCOCC3)ccc21 | i
C[S+](=O)([O-])c1ccc(-c2cc(-c3cccnc3)c3cncn3c2)cc1 | 39.8µM*
O=C(Nc1ccc(F)c(F)c1)N1CCc2c(c3ccccc3n2CC2CC2)C1 | 22.4µM*
Cc1cccc(C)c1-c1cc(C(=O)N2CCC(C#N)CC2)c2cnn(C)c2n1 | i
CCc1ccc(C(=O)COC(=O)c2ccc(S(=O)(=O)NCc3ccco3)cc2)cc1 | i
O=C(NCc1ccccn1)c1ccc(Br)cc1 | i
COc1ccc2c(c1)O/C(=C\c1ccc(C(C)(C)C)cc1)C2=O | i
Cc1cccc(C(=O)N2CCC(N3C(=O)C4(CCCC4)C3c3scnc3C)CC2)c1 (stereo not drawn) | i
CCc1nccn1CCC(=O)N1CC[C@@](O)(C2CCOCC2)[C@H](C)C1 | i
CCOc1nccnc1NC1CCN(C(=O)NC)CC1 | 28.2µM*

Screening results: PubChem BioAssay, National Center for Advancing Translational Sciences (NCATS)
